Laboratory results taken from PubChem BioAssay AID431 (Sanford-Burnham Center for Chemical Genomics, 2006).
Screen size: about 63,000 compounds; about 1,100 (1.7%) were called active. For the sample, actives were picked, then their nearest neighbours and some compounds at random. Potency and affinity values are given separately. A number with no mark means an inactive call.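 Rule for the calls: active = compounds whose percent cytotoxicity in the single-dose primary screen, scaled between solvent and toxic-drug controls, exceeds 50; inactive = the rest.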

Assay: viability loss of HPDE-C7K cells – cell-based, fluorescence, HTS, primary screen (AID 431);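 note: 0% = DMSO solvent wells and 100% = doxorubicin-treated wells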
Conditions: HPDE-C7K KRASV12 cells, Alamar Blue viability, 48 h; at 10 µM; stronger effect = higher value

| Structure (SMILES) | cytotoxicity |
| --- | --- |
| CCOC(=O)C1CCCN(C(=O)c2ccc3c(c2)NC(=O)C(N2CCOCC2)S3)C1 (stereo not given) | -2.6% |
| CCOC(=O)c1[nH]c2c(c1C)C(=O)CC(c1ccc(F)cc1)C2 (stereo not given) | 58.4% (active) |
| O=C(Nc1nc(-c2ccc3c(c2)OCO3)cs1)C1CC1 | -0.9% |
| CCCCCC(=O)Nc1cccc(-c2nc3ncccc3o2)c1 | -7% |
| O=C(Nc1cccc(-c2nc3ccccc3[nH]2)c1)c1ccco1 | 9.8% |
| CCn1c(SCC(=O)c2ccc(Cl)cc2)nnc1-c1ccoc1C | 12.2% |
| Cc1cc2cc(CN(Cc3ccc4c(c3)OCO4)C(=O)c3ccco3)c(=O)[nH]c2cc1C | 22.5% |
| CCc1nc(Nc2ccncc2)c2oc3ccccc3c2n1 | 64.2% (active) |
| CC(C)CC(=O)Nc1cccc(-c2cn3ccsc3n2)c1 | 11.7% |
| Cc1cccc2cc(C(c3nnnn3CC3CCCO3)N3CCCC4(CCCCC4)C3)c(=O)[nH]c12 (stereo not given) | -12.9% |
| CCOC(=O)c1c(NC(=O)c2nn(CC)cc2Br)sc2c1CCCCC2 | 16.9% |
| CC(=O)OC[C@H]1O[C@@H](n2ncc(=O)[nH]c2=O)[C@H](OC(C)=O)[C@@H]1OC(C)=O | 54.7% (active) |
| COc1ccccc1/C=c1\sc2nc(-c3ccncc3)nn2c1=O | -13.5% |
| Oc1ccc2c(c1)oc1cc(O)ccc12 | 57% (active) |
| CCc1[nH]nc2c1C(c1cccnc1)C(C#N)=C(N)O2 (stereo not given) | 5.8% |
| CN(C)C=Nc1ncc2c([nH]c3ccccc32)c1C#N | 19.8% |
| Cc1nc(N2CCc3ccccc3C2)[nH]c(=O)c1CCC(C)C | 8.4% |
| CCOC(=O)c1c(C)n(CC(O)c2ccccc2)c2ccc(O)cc12 (stereo not given) | -7.5% |
| CCOC(=O)CSC1=C(C#N)C(=O)NC2(CCCCC2)S1 | 13.8% |
| CCOCCOC(=O)c1[nH]c2c(c1C)C(=O)CC(c1ccc(N(C)C)cc1)C2 (stereo not given) | 5.2% |
| CC(=O)NC1CCN(C(=O)N2CCCC2)CC1 | 7.7% |
| COc1ccc(CCN2C(=O)c3[nH]nc(-c4ccccc4O)c3C2c2ccccc2)cc1OC (stereo not given) | 24% |
| Cc1cc(C)c2c(CN3CCN(C)CC3)cc(=O)oc2c1 | 9.6% |
| Cc1cc(C(=O)NCCCN2CCOCC2)n(-c2ccccc2)n1 | -11.4% |
| COc1cc2nc(N3CCN(C(=O)C4COc5ccccc5O4)CC3)nc(N)c2cc1OC (stereo not given) | 43.4% |

| Structure (SMILES) | cytotoxicity |
| --- | --- |
| COc1ccc(CNc2nc3c(c(=O)n(Cc4ccc(Cl)cc4)c(=O)n3C)n2C)cc1 | 32.7% |
| CN(CC(=O)Nc1ccc(C#N)cc1)Cc1ccc(Cl)cc1 | 2.8% |
| Cc1nn2c(N3CCOCC3)c3c(nc2c1-c1ccccc1)CCCC3 | 8.5% |
| O=C1CN(C(=O)c2ccc(Br)o2)C(c2ccccc2)c2cc(F)ccc2N1 (stereo not given) | 3% |
| COc1cccc(CNc2nc3ccccc3n2CCN2CCCCC2)c1 | -17.7% |
| c1coc(CNc2nc(N3CCCCC3)nc3ccccc23)c1 | 38.2% |
| CCc1nc(OCCN(CC)CC)c2oc3ccccc3c2n1 | 15.9% |
| COc1ccc(-c2nnc(NC(=O)c3ccc(S(=O)(=O)N4CCCc5ccccc54)cc3)o2)cc1 | 49.3% |
| OC(CN1CCOCC1)CN1CCOCC1 | 13.2% |
| Cc1cc(NS(=O)(=O)c2ccc(C3CCCCC3)cc2)no1 | -3% |
| COc1cc(-c2csc(C)n2)ccc1O | -3.1% |
| COCCOC(=O)c1[nH]c2c(c1C)C(=O)CC(c1ccc(F)cc1)C2 (stereo not given) | 5.3% |
| Brc1ccc(C2=Nn3c(nnc3-c3n[nH]c4c3CCC4)SC2)cc1 | 53.5% (active) |
| COc1ccc(-c2c(C)nn3c(N4CCN(Cc5ccccc5)CC4)cc(C)nc23)cc1OC | -4% |
| C#CCOC(=O)CCC(=O)Nc1cc(OC)nc(OC)n1 | -8% |
| COc1cccc(C2=CC(c3ccc(N(C)C)cc3)n3nnnc3N2)c1 (stereo not given) | -3.6% |
| COCCSc1nnc(-c2cccc(C#N)c2)n1C | -2.9% |
| CCC(c1nnnn1Cc1ccccc1)N(Cc1ccco1)Cc1cc2cc(OC)ccc2[nH]c1=O (stereo not given) | 22.2% |
| COc1ccc(/C=N/n2cc(-c3ccccc3)nc2N)cc1 | 70.8% (active) |
| COCc1[nH]nc2c1C(c1ccc(F)cc1F)C(C#N)=C(N)O2 (stereo not given) | -13.5% |
| CC1CCc2nn(CC(=O)N3CCCCCC3)cc2C1 (stereo not given) | 2.2% |
| CCOc1cccc(-c2nnc3sc(COc4ccc(Cl)cc4)nn23)c1 | 24.5% |
| O=C1CSC(=S)N1c1cccnc1 | -10.8% |
| CC1CCCCC1NC(=O)Cn1[nH]c(=O)c2ccccc2c1=O (stereo not given) | 0.5% |
| COc1ccc(S(=O)(=O)n2nc(-c3cc(OC)c(OC)c(OC)c3)cc2N)cc1OC | 5.2% |

| Structure (SMILES) | cytotoxicity |
| --- | --- |
| OC1C=CSc2nc3ccccc3n21 (stereo not given) | -17.8% |
| COc1ccc(-c2csc3ncnc(NCCN4CCOCC4)c23)cc1 | 25.8% |
| Cc1[nH]nc2c1C(C(C)C)C(C#N)=C(N)O2 (stereo not given) | 7.9% |
| Cc1oc(-c2cccc(Cl)c2)nc1CN1CCC(C(=O)N2CCN(c3ccccn3)CC2)CC1 | 6.5% |
| Cc1cccc(S(=O)(=O)c2c(N)n(/N=C/c3cccnc3)c3nc4ccccc4nc23)c1 | 23.4% |
| CCSc1nnc(NC(=O)CSc2nnc(Cc3cccn3C)n2-c2ccc(C)cc2)s1 | 50.6% (active) |
| CC(C)OCCCN1C(=O)c2[nH]nc(-c3ccccc3O)c2C1c1cccc(Cl)c1 (stereo not given) | -4.9% |
| Cc1c(C(=O)OCC(C)C)[nH]c2c1C(=O)CC(c1ccco1)C2 (stereo not given) | 66.2% (active) |
| COc1ccc(C(=O)Nn2c(SCC(=O)NCC3CCCO3)nc3ccccc3c2=O)cc1 (stereo not given) | -11% |
| CCOc1ccc(NS(=O)(=O)c2ccc3[nH]c(=O)oc3c2)cc1 | 11.8% |
| CCNC(=O)CCC(=O)Nc1cc(Cl)ccc1C | -14.8% |
| COc1ccc(C(=O)/C=C/Nc2c(C)n(C)n(-c3ccccc3)c2=O)cc1OC | 20.1% |
| Cc1ccc(S(=O)(=O)c2c(N)n(/N=C/c3ccco3)c3nc4ccccc4nc23)cc1C | 8.5% |
| CCOC(=O)c1sc(NC(=O)CSc2nc3c(cc2C#N)CCCCCC3)c(C#N)c1C | 81.6% (active) |
| CCOC(=O)C1CCN(c2c(NCCN3CCCCC3C)c(=O)c2=O)CC1 (stereo not given) | 2.6% |
| COC(=O)C1=C(C)N(c2ccc(Cl)c(Cl)c2)C(=O)C1 | 79% (active) |
| C=CCn1c(N)nc2ccccc21 | -9.7% |
| COC(=O)C(C)NS(=O)(=O)c1ccc(NC(C)=O)cc1 (stereo not given) | -26.3% |
| Cc1ccc2nc(NC3=NCN(Cc4ccc5c(c4)OCO5)CN3)nc(C)c2c1 | 12.9% |
| CCN(CC(=O)NCc1cccs1)S(=O)(=O)c1cccc(C(C)=O)c1 | -12.5% |
| COc1ccc(NC(=O)c2ccc(Cl)c(S(=O)(=O)N3CCc4ccccc4C3)c2)cn1 | 80% (active) |
| O=C(CN1C(=O)CCSc2ccccc21)Nc1ccccc1 | -22.3% |
| Fc1ccccc1-c1nc(NCCCN2CCOCC2)c2ccccc2n1 | 11.7% |
| CCOC(=O)c1sc2nc(N3CCCC3)c3c(c2c1N)CC(C)(C)OC3 | -3% |
| Cc1cc(NC(=O)c2cnn3c(C(F)F)cc(C4CC4)nc23)no1 | 20.6% |

| Structure (SMILES) | cytotoxicity |
| --- | --- |
| COc1ccc(N2C(=O)CC(Sc3nccc(C)n3)C2=O)cc1 (stereo not given) | 9.4% |
| Cc1ccc(C)c(N2CCN(C(=O)c3ccc(CS(=O)(=O)c4ccccc4C)o3)CC2)c1 | 52.8% (active) |
| COc1ccc(CC(=O)N2CCN(C(=O)Cc3ccc(OC)cc3)CC2)cc1 | -6.3% |
| N#Cc1nc(COc2ccc(-c3ccccc3)cc2)oc1NCc1cccnc1 | 83.1% (active) |
| COc1ccc(C(=O)N2CCN(c3cccc(Cl)c3)CC2)c(OC)c1 | 50.5% (active) |
| c1cncc(C2Nc3ccccc3-c3nc4ccccc4n32)c1 (stereo not given) | 3.3% |
| COc1cccc(C=NCCNC(=O)c2nonc2N)c1O | -2.1% |
| CCN1CCN(c2ncc3c(n2)CC(c2cc(OC)c(OC)c(OC)c2)CC3=O)CC1 (stereo not given) | 62.1% (active) |
| COc1ccc2c3c(cccc13)OCC2=O | 18.6% |
| COC(=O)c1cn(NC(=O)c2cccc(N(C)C)c2)c(=O)c2ccccc12 | -1.6% |
| COc1ccc2c(C)nc(Nc3nc(C)cc(C)n3)nc2c1 | -1% |
| C=CCn1c(N)c(C(=O)OC(C)CC)c2nc3ccccc3nc21 (stereo not given) | 24.5% |
| O=C1CCCc2c1[nH]c1ccccc21 | -0.9% |
| O=C(NCCCN1CCCCCC1)c1ccc2c(c1)NC(=O)C(N1CCOCC1)S2 (stereo not given) | -17.2% |
| O=C(c1cccnc1)N1CCC(c2nc3ccccc3[nH]2)CC1 | -11.8% |
| N#Cc1c(NCCO)nc(NCc2ccccc2)c2c1CCN(Cc1ccccc1)C2 | 40.8% |
| CCC(Sc1nc(=O)cc(N)n1CCc1ccccc1)C(=O)Nc1cc(C)on1 (stereo not given) | -10.3% |
| CC(C)Cn1c(CN2CCN(c3ccccc3F)CC2)nc2c1c(=O)[nH]c(=O)n2C | -9.3% |
| CC1=Nn2c(nnc2-c2ccco2)SC1 | -17.8% |
| Cc1cc(C)c2ccc(C)[n+]([O-])c2c1O | -6.5% |
| CC1(C)CC(=O)C2=C(C1)OC(N)=C(C#N)C2c1cccc(OC(=O)c2ccco2)c1 (stereo not given) | -2.4% |
| CN1CCN(S(=O)(=O)c2ccc(NC(=O)c3cccc(S(=O)(=O)N4CCCC4)c3)cc2)CC1 | -54.2% |
| CCOc1ccccc1Oc1coc2cc(O)ccc2c1=O | -11.5% |
| CCCOC(=O)c1ccc(OC(=O)c2ccco2)cc1 | 1.8% |
| CC[C@]1(O)CC2CN(CCc3c([nH]c4ccccc34)[C@@](C(=O)OC)(c3cc4c(cc3OC)N(C=O)[C@H]3[C@@](O)(C(=O)OC)[C@H](OC(C)=O)[C@]5(CC)C=CCN6CC[C@]43[C@@H]65)C2)C1 (stereo not given in full) | 72.5% (active) |
